From PubChem BioAssay (Tox21)
Results filed as inconclusive are left out. A number with no mark means an inactive call. Active and inactive are the calls of the source. Calls follow the shape of the dose curve; as a rule, active = well fitted cell-killing curve with a large enough effect in the repeat runs; inconclusive = weak or mixed curves; inactive = flat fitted curve, though single readings scatter.

assay: qHTS assay to identify small molecule antagonists of the estrogen receptor beta (ER-beta) signaling pathway - cell viability counter screen (AID 1259382); details: ER-beta-UAS-bla HEK293T viability, CellTiter-Glo luminescence, 16 h; series mostly up to 92.4 µM; activity change, negative = cytotoxicity: at the top concentration; also: nearly all actives have a fitted effect of over 55% in size
Source text: U.S. Tox21 Program National Center for Advancing Translational Sciences [NCATS] NIH Chemical Genomics Center [NCGC] U.S. Environmental Protection Agency [EPA] National Institutes of Environmental Health Sciences [NIEHS] National Toxicology Program [NTP] U.S. Food and Drug Administration [FDA] Tox21 Assay Overview: Estrogen receptor (ER), a nuclear hormone receptor, plays an important role in development, metabolic homeostasis and reproduction. Two subtypes of ER, ER-alpha and ER-beta, have similar expression patterns with some uniqueness in both types. Endocrine disrupting chemicals (EDCs) and their interactions with steroid hormone receptors like ER causes disruption of normal endocrine function. To identify the compounds that inhibit ER signaling, an ER-beta-UAS-bla GripTite cell line (Life Technologies, Madison, WI, USA) containing a beta-lactamase reporter gene under the control of an UAS response element was used to screen Tox21 10K compound library. The cytotoxicity of the Tox21 compound library against the ER-beta-bla cell line was tested in parallel by measuring the cell viability using CellTiter-Glo assay in the same wells.
Tox21 Assay Protocol Summary: ER-beta-UAS-bla HEK293T cells were dispensed at 2,000 cells/4 uL of assay medium containing 2% charcoal stripped FBS per well into black wall/clear-bottom 1536-well plates using a Multidrop Combi (ThermoFisher Scientific, Waltham, MA) dispenser. After the assay plates were incubated at a 37C and 5% CO2 for 6 hr, 23 nL of compounds dissolved in DMSO, positive controls or DMSO only was transferred to the assay plate by a Pintool station (Kalypsys, San Diego, CA), followed by addition of 1 uL (1nM as final concentration) of 17-beta-estradiol (E2) in assay medium using a Flying Reagent Dispenser (FRD, Aurora Discovery, San Diego, CA). The plates were incubated at 37C and 5% CO2 for 16 hr. Then 1 uL of LiveBLAzer B/G FRET substrate was added using a Flying Reagent Dispenser, the plates were incubated at room temperature for 2 hours, and fluorescence intensity was measured by an Envision plate reader (PerkinElmer, Shelton, CT). For cell viability readout that measures cytotoxicity, 4 uL/well of CellTiter-Glo reagent was added into the assay plates using a FRD. After 30 min incubation at room temperature, the luminescence intensity in the plates was measured using a ViewLux (PerkinElmer) plate reader.
% is scaled to controls: 0 for no effect and ±100 for the full control effect; potency is read from the fitted curve at half-maximal effect.

| Compound | activity change, negative = cytotoxicity | Potency |
| --- | --- | --- |
| CCCCCCCCS(=O)C(C)Cc1ccc2c(c1)OCO2 (stereo not given) | -9.89% | – |
| [Cl][Bi]([Cl])([c]1ccccc1)([c]1ccccc1)[c]1ccccc1 | – | 8.58 µM (active) |
| CCN(C(=O)N(CC)c1ccccc1)c1ccccc1 | -6.14% | – |
| CN(C/C=C/C#CC(C)(C)C)Cc1cccc2ccccc12 | – | 29.8 µM (active) |
| Cc1ccc(-n2nc(C(C)(C)C)cc2NC(=O)Nc2ccc(OCCN3CCOCC3)c3ccccc23)cc1 | -10% [at 42.5 µM] | – |
| N=C1N=C(N)c2ccccc21 | 4.06% | – |
| CCC(Cl)C(Cl)C(Cl)CC(Cl)C(Cl)C(C)Cl (stereo not given) | 0.864% | – |
| CCCCc1oc2ccc(NS(C)(=O)=O)cc2c1C(=O)c1ccc(OCCCN(CCCC)CCCC)cc1 | – | 10.6 µM (active) |
| O=c1[nH]sc2ccccc12 | – | 27.3 µM (active) |
| CCC(N)(CO)CO | 1.71% | – |
| OC1(c2ccc(Cl)c(C(F)(F)F)c2)CCN(CCCC(c2ccc(F)cc2)c2ccc(F)cc2)CC1 | – | 10.6 µM (active) |
| Cc1cc(C2CCCCC2)n(O)c(=O)c1 | -11.8% [at 42.5 µM] | – |
| CCCCCCCCCCCC(=O)NCCCN(C)C | – | 54.5 µM (active) |
| O=C(OC[C@H]1O[C@@H](OC(=O)c2cc(O)c(O)c(OC(=O)c3cc(O)c(O)c(O)c3)c2)[C@H](OC(=O)c2cc(O)c(O)c(OC(=O)c3cc(O)c(O)c(O)c3)c2)[C@@H](OC(=O)c2cc(O)c(O)c(OC(=O)c3cc(O)c(O)c(O)c3)c2)[C@@H]1OC(=O)c1cc(O)c(O)c(OC(=O)c2cc(O)c(O)c(O)c2)c1)c1cc(O)c(O)c(OC(=O)c2cc(O)c(O)c(O)c2)c1 | -6.33% [at 19 µM] | – |
| OCc1c[nH]c2ccccc12 | -0.751% | – |
| COc1ccc(C(=O)/C(Br)=C\C(=O)O)cc1 | -18.2% | – |
| NC(=O)CC[C@@H]1NC(=O)[C@H](Cc2ccccc2)NC(=O)[C@H](Cc2ccc(O)cc2)NC(=O)CCSSC[C@@H](C(=O)N2CCC[C@H]2C(=O)N[C@@H](CCCN=C(N)N)C(=O)NCC(N)=O)NC(=O)[C@H](CC(N)=O)NC1=O | 7.32% [at 42.5 µM] | – |
| CCc1cc(SCc2sc(-c3ccc(C(F)(F)F)cc3)nc2CN2CCN(c3ccc(OC)cc3)CC2)ccc1OCC(=O)O | – | 4.33 µM (active) |
| CC[C@H](c1ccc(O)cc1)[C@@H](CC)c1ccc(O)cc1 | -6.56% [at 42.5 µM] | – |
| Oc1ccc(C2(c3ccc(O)cc3)CC3CC2C2CCCC32)cc1 (stereo not given) | – | 26.2 µM (active) |

| Compound | activity change, negative = cytotoxicity | Potency |
| --- | --- | --- |
| CC(=O)N1CCN(c2ccc(OC[C@H]3CO[C@](Cn4ccnc4)(c4ccc(Cl)cc4Cl)O3)cc2)CC1 | – | 30.6 µM (active) |
| NC(=O)N1C(=O)C(C(=O)c2cc(Cl)cs2)c2cc(F)c(Cl)cc21 (stereo not given) | – | 30.6 µM (active) |
| CCCN(CCC)C(=O)C(CCC(=O)OCCCN1CCN(CCOC(=O)Cc2c(C)n(C(=O)c3ccc(Cl)cc3)c3ccc(OC)cc23)CC1)NC(=O)c1ccccc1 (stereo not given) | – | 13.3 µM (active) |
| O=C1CCCCCN1SSN1CCCCCC1=O | 3.22% | – |
| NNc1nc(-c2ccc([N+](=O)[O-])cc2)cs1 | -21.4% | – |
| Cc1[nH]nc2c1N=C(c1ccccc1Cl)c1cc([N+](=O)[O-])ccc1N2 | – | 48.6 µM (active) |
| Cc1ccc(O)c(C(C)(C)C)c1 | – | inactive |
| COC(=O)C1=C(C)NC(C)=C(C(=O)OCC(C)C)C1c1ccccc1[N+](=O)[O-] (stereo not given) | -8.34% [at 42.5 µM] | – |
| CCOC(=O)O[C@]1(C(=O)OCCl)CC[C@H]2[C@@H]3CCC4=CC(=O)C=C[C@]4(C)[C@H]3[C@@H](O)C[C@@]21C | -3% [at 42.5 µM] | – |
| Cc1cc(CCN2CCN(c3nsc4ccccc34)CC2)cc2c1NC(=O)CC2(C)C | – | 19.3 µM (active) |
| CN(C)c1ccc(C2(c3ccc(N(C)C)cc3)OC(=O)c3cc(N(C)C)ccc32)cc1 | -6.56% | – |
| O=CC=C(c1ccccc1)c1ccccc1 | – | 27.5 µM (active) |
| O=C(O)c1c(Cl)cccc1Cl | -0.124% | – |
| Cc1cccc(S(=O)(=O)O)c1C | 5.86% | – |
| Cc1cccc2c1cc1ccc3cccc4ccc2c1c34 | -5.75% | – |
| CC(C)(C)c1ccc(C(=O)O)cc1 | -9.34% | – |
| O=C(OCC(COC(=O)c1ccccc1)(COC(=O)c1ccccc1)COC(=O)c1ccccc1)c1ccccc1 | -4.53% | – |
| OCCN(CCO)c1nc(N2CCCCC2)c2nc(N(CCO)CCO)nc(N3CCCCC3)c2n1 | 0.39% [at 42.5 µM] | – |
| CC(=O)OCC(C)OC(C)=O (stereo not given) | 5.47% | – |
| C/C=C(\C)C(=O)OCc1ccccc1 | 1.22% | – |
